Results reported in PubChem BioAssay (Tox21).
Inconclusive results are not listed. Where a call stands in place of a potency, no number is given. Calls of active or inactive are those of the source. Unless noted, calls come from the whole dose curve; as a rule, active = well fitted curve in the direction sought with a large enough effect in the repeat runs; inconclusive = weak or mixed curves; inactive = no such curve, though single readings can be large; an effect the other way counts as inactive or inconclusive.

Key:
[1] = qHTS assay to identify small molecule antagonists of the estrogen receptor alpha (ER-alpha) signaling pathway using the BG1 cell line in the presence of 0.1 nM 17-beta-estradiol - cell viability counter screen (AID 1259241); note: nearly all actives have a fitted effect of over 40% in size
Procedure, shortened: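 Cytotoxicity counter-screen: live-cell protease activity measured by fluorescence (30 min reagent step) in the same wells. Cells were VM7Luc4E2 with endogenous ER-alpha and ERE-driven luciferase, treated 22 hr at 37C alongside 0.1 nM 17beta-estradiol final.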

[2] = qHTS assay to identify small molecule antagonists of the androgen receptor (AR) signaling pathway using the MDA cell line in the presence of 0.5 nM R1881 - cell viability counter screen (AID 1259242); note: nearly all actives have a fitted effect of over 45% in size
Procedure, shortened: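 Live-cell protease fluorescence, CellTiter-Fluor, 30 min at 37C. Cells: MDA-kb2, 3,000/well, preincubated 5 hr. Compounds plus 0.5 nM R1881 final, 16 hr, 37C, 0% CO2.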

[3] = qHTS assay to identify small molecule phospholipidosis (PLD) inducers (AID 1259344; active = well fitted curve in the direction sought with a large enough effect; an effect the other way counts as inactive or inconclusive)
Procedure, shortened: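 Read-out is LipidTOX Red fluorescence (ex 595/em 615) imaged in HepG2 cells after 24 h compound exposure at 37 C, with Hoechst nuclear counterstain (ex 352/em 461) allowing per-cell normalisation.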

[4] = qHTS assay to identify small molecule HDAC inhibitors (AID 1259364);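 note: wild-type HCT-116 cells with endogenous class I/II HDAC activity; top concentration of the series differs between compounds; nearly all actives have a fitted effect of over 45% in size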
Procedure, shortened: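 HCT-116 (wild type), 1,500 cells/well, overnight; compound 2 hr 37C 5% CO2; HDAC-Glo I/II reagent 30 min RT; luminescence readout.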

[5] = qHTS assay to identify small molecule HDAC inhibitors - cell viability counter screen (AID 1259365); note: series mostly up to about 92 µM; nearly all actives have a fitted effect of over 50% in size
Procedure, shortened: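 CellTiter-Glo luminescence (30 min, room temperature) reported viability after a 2 h compound exposure at 37 C. Cells: wild-type HCT-116, 1,500 per well, seeded the night before.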

[6] = qHTS assay to identify small molecule agonists of the sonic hedgehog signaling (Shh) pathway - cell viability counter screen (AID 1259366); note: nearly all actives have a fitted effect of over 50% in size
Procedure, shortened: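 Cytotoxicity counter screen: CellTiter-Fluor reagent added after 23 h compound exposure, then 1 h at 37C and fluorescence read. Cells were 3T3 Gli1-Luc, seeded 2,000 per well and dosed 4 h post-plating.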

[7] = qHTS assay to identify small molecule antagonists of the sonic hedgehog signaling (Shh) pathway - cell viability counter screen (AID 1259367); note: nearly all actives have a fitted effect of over 55% in size
Procedure, shortened: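 Fluorescence read-out (CellTiter-Fluor, 1 hr at 37C) taken after 23 hr compound treatment of 3T3 Gli1-Luc cells stimulated with conditioned medium. Cells were seeded at 2,000 per well and pre-incubated 4 hr.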

[8] = qHTS assay to identify small molecule agonists of the sonic hedgehog signaling (Shh) pathway (AID 1259368; calls by dose curve;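 note: NIH/3T3-derived 3T3Gli1-Luc cells carrying a stable Gli1-driven firefly luciferase reporter; series mostly up to about 92 µM; nearly all actives have a fitted effect of over 15% in size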)
Procedure, shortened: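 Read-out: firefly luciferase luminescence from a Gli1 response element reporter stably integrated in NIH/3T3-derived 3T3Gli1-Luc cells, measured 30 min at room temperature after reagent addition. Compound exposure lasted 24 hr at 37 C, 5% CO2.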

[9] = qHTS assay to identify small molecule antagonists of the sonic hedgehog signaling (Shh) pathway (AID 1259369; calls by dose curve; note: nearly all actives have a fitted effect of over 45% in size; note: potency is the fitted concentration of half-maximal effect)
Procedure, shortened: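 Luminescence readout: firefly Luc under Gli1 response element in 3T3Gli1-Luc cells (NIH/3T3 clone). Antagonist mode, stimulation by conditioned medium; compound exposure 24hr at 37 C, 5% CO2.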

[10] = qHTS assay to identify small molecule agonists of the androgen receptor (AR) signaling pathway in the presence of an antagonist - cell viability counter screen (AID 1259379);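 note: MDA-kb2 human breast cancer cells carrying an MMTV luciferase reporter; series mostly up to about 92 µM; nearly all actives have a fitted effect of over 25% in size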
Procedure, shortened: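 Viability counter screen: CellTiter-Fluor fluorescence, measured in the same wells as the luciferase read-out. MDA-kb2 cells, 3,000/well, with nilutamide at 3.0uM final and compounds at 15 concentrations, 16 hr at 37C, 0% CO2.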

[11] = qHTS assay to identify small molecule agonists of the estrogen receptor beta (ER-beta) signaling pathway - cell viability counter screen (AID 1259380); note: nearly all actives have a fitted effect of over 30% in size
Procedure, shortened: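 Luminescence read-out (CellTiter-Glo, 30 min, room temp) taken in the same wells as the beta-lactamase reporter assay; ER-beta-UAS-bla HEK293T cells exposed to DMSO-dissolved compounds for 16 hr at 37C in 2% charcoal-stripped FBS medium.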

[12] = qHTS assay to identify small molecule antagonists of the estrogen receptor beta (ER-beta) signaling pathway - cell viability counter screen (AID 1259382); note: series mostly up to about 92 µM; nearly all actives have a fitted effect of over 55% in size
Procedure, shortened: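 Luminescent ATP read-out (CellTiter-Glo, 30 min, RT) taken in the same wells as the bla reporter assay. HEK293T ER-beta-UAS-bla cells in 2% charcoal-stripped FBS were exposed to compounds with 1nM E2 for 16 hr at 37C.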

[13] = qHTS assay to identify small molecule agonists or antagonists of the thyroid stimulating hormone receptor (TSHR) signaling pathway - wild type cell line counter screen (AID 1259384; calls by dose curve)
Procedure, shortened: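 Wild-type Hek293 cells, 800/well, 18 h at 37C, then compound with Ro20-1724 for 30 min RT. cAMP by HTRF (cAMP-d2/anti-cAMP cryptate), 1 h RT, fluorescence read. 15 concentrations, triplicates.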

[14] = target: Thyrotropin receptor (Homo sapiens) (UniProt P16473); assay: qHTS assay to identify small molecule antagonists of the thyroid stimulating hormone receptor (TSHR) signaling pathway (AID 1259385; calls by dose curve; note: nearly all actives have a fitted effect of over 20% in size)
Procedure, shortened: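 TSHR-HEK293 cells (800/well) plated 18 h, then compounds with Ro20-1724 and TSH at 1.5 ng/mL final, 30 min at room temperature. cAMP quantified by HTRF (cAMP-d2/anti-cAMP-cryptate, 1 h); 15 concentrations in triplicate.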

[15] = target: Estrogen receptor beta (Homo sapiens) (UniProt Q92731); assay: qHTS assay to identify small molecule agonists of the estrogen receptor beta (ER-beta) signaling pathway (AID 1259377; active = well fitted activation curve with a large enough effect in the signal ratio in the repeat runs, not every such curve was filed as active; the % refers to the signal ratio)
Procedure, shortened: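 Ratiometric beta-lactamase FRET read-out came after 2 h substrate loading at room temperature. It followed 16 h compound treatment at 37C of GripTite HEK293T cells carrying a UAS-bla reporter, plated in 2% charcoal-stripped FBS medium.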

[16] = target: Estrogen receptor (Homo sapiens) (UniProt P03372); assay: qHTS assay to identify small molecule agonists of the estrogen receptor alpha (ER-alpha) signaling pathway in the presence of an antagonist (AID 1259383; calls by dose curve; note: top concentration of the series differs between compounds; nearly all actives have a fitted effect of over 15% in size)
Procedure, shortened: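 Luciferase luminescence (ONE-Glo, 30min at room temperature) measured in VM7Luc4E2 cells after 22hr compound exposure at 15 concentrations, with 10.0nM ICI-182,780 final present; cells express endogenous ER-alpha and carry four EREs upstream of luciferase.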

[17] = target: Estrogen receptor beta (Homo sapiens) (UniProt Q92731); assay: qHTS assay to identify small molecule antagonists of the estrogen receptor beta (ER-beta) signaling pathway (AID 1259378; active = well fitted inhibition curve with a large enough effect in the signal ratio in the repeat runs, not every such curve was filed as active; the % refers to the signal ratio)
Procedure, shortened: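 ER-beta-UAS-bla HEK293T cells in 2% charcoal-stripped FBS medium treated with compound plus 1nM final 17-beta-estradiol for 16 hr at 37C. Beta-lactamase reporter read by FRET substrate fluorescence after 2 hours at room temperature.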

[18] = target: Androgen receptor (Homo sapiens) (UniProt P10275); assay: qHTS assay to identify small molecule antagonists of the androgen receptor (AR) signaling pathway using the MDA cell line in the presence of 0.5 nM R1881 (AID 1259243); note: nearly all actives have a fitted effect of over 50% in size
Procedure, shortened: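 MDA-kb2, MMTV-luc (AR/GR elements); 3,000 cells/well; cpd + 0.5 nM R1881 final; 16 hr 37C, 0% CO2; ONE-Glo 30 min RT; luminescence.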

[19] = target: Estrogen receptor (Homo sapiens) (UniProt P03372); assay: qHTS assay to identify small molecule antagonists of the estrogen receptor alpha (ER-alpha) signaling pathway using the BG1 cell line in the presence of 0.1 nM 17-beta-estradiol (AID 1259244); note: nearly all actives have a fitted effect of over 50% in size
Procedure, shortened: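 Luminescence after ONE-Glo (30 min, room temperature) measured ERE-luciferase activity in VM7Luc4E2 cells treated 22 h with compound and 0.1 nM final 17beta-estradiol as stimulator.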

[20] = target: Androgen receptor (Homo sapiens) (UniProt P10275); assay: qHTS assay to identify small molecule agonists of the androgen receptor (AR) signaling pathway in the presence of an antagonist (AID 1259381; calls by dose curve; note: nearly all actives have a fitted effect of over 15% in size)
Procedure, shortened: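 Luciferase read-out (ONE-Glo, 30min room temperature) in MDA-kb2 MMTV-reporter cells; agonist mode run in presence of AR antagonist nilutamide, 3.0uM final. Compounds tested as 15-point series, 16hr exposure at 37C, 0% CO2.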

Estrogen receptor (Homo sapiens), sequence (P03372 whole entry, looked up): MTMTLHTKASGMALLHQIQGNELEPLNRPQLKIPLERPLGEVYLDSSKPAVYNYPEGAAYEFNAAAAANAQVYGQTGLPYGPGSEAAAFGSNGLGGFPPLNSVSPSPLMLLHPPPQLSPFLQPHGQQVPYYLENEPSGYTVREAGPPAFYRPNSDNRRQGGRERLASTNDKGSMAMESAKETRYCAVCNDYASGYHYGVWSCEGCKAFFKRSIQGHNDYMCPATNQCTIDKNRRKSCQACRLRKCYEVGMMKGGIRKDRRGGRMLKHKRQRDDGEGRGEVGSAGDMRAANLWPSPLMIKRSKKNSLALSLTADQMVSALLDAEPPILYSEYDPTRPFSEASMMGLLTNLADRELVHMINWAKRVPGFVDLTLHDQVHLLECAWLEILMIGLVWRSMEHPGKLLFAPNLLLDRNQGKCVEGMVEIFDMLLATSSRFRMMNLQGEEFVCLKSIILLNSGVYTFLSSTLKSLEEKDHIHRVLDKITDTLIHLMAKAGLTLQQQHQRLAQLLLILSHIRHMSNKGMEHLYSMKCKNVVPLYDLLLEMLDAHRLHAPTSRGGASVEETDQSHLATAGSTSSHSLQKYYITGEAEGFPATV
Androgen receptor (Homo sapiens), sequence (P10275 whole entry, looked up): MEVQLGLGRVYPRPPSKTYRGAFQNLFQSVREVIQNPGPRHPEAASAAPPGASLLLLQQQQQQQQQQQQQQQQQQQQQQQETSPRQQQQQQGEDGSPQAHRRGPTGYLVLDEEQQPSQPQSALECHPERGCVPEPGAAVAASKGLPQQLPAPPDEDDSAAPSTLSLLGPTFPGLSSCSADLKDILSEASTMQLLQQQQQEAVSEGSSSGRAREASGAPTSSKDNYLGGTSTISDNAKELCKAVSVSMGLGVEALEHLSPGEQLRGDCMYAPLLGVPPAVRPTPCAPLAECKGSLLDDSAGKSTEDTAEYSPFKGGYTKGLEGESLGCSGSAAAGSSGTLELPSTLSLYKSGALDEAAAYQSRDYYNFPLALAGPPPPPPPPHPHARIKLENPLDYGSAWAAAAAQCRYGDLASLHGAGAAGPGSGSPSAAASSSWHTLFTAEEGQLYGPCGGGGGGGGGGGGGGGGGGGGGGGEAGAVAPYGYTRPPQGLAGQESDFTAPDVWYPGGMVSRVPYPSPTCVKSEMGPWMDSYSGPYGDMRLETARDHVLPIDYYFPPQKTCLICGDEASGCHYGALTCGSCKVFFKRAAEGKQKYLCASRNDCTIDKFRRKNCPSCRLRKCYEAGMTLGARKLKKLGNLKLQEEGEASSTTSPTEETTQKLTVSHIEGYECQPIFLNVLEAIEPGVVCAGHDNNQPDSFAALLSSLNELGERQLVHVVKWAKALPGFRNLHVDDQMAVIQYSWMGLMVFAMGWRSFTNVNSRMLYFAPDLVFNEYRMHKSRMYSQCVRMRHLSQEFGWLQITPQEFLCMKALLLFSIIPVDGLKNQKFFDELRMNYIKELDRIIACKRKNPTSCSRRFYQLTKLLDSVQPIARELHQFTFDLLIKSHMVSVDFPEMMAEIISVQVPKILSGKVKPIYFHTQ
Estrogen receptor beta (Homo sapiens), sequence (Q92731 whole entry, looked up): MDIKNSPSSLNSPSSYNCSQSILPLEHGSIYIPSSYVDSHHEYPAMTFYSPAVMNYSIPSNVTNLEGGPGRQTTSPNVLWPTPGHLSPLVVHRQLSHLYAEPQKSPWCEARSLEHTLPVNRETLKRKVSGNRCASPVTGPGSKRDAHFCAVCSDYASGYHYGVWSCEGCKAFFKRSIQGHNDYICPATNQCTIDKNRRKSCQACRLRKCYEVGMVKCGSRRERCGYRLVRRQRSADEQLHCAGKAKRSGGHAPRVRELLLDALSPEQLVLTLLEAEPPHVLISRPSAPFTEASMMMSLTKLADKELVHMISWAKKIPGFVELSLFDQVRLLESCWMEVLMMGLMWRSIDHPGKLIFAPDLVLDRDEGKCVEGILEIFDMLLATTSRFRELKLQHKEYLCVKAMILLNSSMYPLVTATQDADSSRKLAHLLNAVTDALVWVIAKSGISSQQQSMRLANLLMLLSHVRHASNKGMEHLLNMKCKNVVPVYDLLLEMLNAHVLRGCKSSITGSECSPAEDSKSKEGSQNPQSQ
Thyrotropin receptor (Homo sapiens), sequence (P16473 whole entry, looked up): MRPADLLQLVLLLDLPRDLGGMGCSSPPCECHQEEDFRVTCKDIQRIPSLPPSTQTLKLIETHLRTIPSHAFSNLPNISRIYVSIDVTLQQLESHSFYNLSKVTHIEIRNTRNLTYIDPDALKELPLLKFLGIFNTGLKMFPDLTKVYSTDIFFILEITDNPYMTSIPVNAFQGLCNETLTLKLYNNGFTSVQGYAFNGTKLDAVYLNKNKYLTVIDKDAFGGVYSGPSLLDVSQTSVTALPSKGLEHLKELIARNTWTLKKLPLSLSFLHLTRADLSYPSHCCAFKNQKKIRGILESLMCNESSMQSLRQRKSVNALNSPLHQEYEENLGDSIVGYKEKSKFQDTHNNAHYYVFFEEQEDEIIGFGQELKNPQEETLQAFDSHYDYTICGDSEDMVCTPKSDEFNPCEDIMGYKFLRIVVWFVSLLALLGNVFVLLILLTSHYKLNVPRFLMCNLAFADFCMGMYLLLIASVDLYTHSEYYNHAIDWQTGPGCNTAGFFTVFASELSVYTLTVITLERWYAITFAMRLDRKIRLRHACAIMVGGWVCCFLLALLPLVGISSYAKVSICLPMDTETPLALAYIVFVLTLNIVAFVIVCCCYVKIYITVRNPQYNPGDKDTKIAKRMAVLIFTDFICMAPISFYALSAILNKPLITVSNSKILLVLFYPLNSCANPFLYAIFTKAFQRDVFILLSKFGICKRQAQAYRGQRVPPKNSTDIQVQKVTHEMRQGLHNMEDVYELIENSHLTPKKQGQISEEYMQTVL

Row | Compound | Potency [1] | Potency [2] | outcome [3] | Potency [4] | Potency [5] | Potency [6] | Potency [7] | Potency [8] | Potency [9] | Potency [10] | Potency [11] | Potency [12] | Potency [13] | Potency [14] | Potency [15] | Potency [16] | Potency [17] | Potency [18] | Potency [19] | outcome [20]
1 | CCn1cc(C(=O)O)c(=O)c2cc3c(cc21)OCO3 | inactive | inactive | inactive | inactive | inactive | inactive | inactive | inactive | inactive | inactive | inactive | inactive | inactive | inactive | – | – | – | – | – | –
2 | CC(=O)OCc1ccc2c(c1)OCO2 | inactive | inactive | – | inactive | inactive | inactive | inactive | inactive | inactive | inactive | – | inactive | inactive | – | inactive | – | – | – | – | –
3 | CC(O)CNCC(C)O (stereo unspecified) | inactive | inactive | – | inactive | – | inactive | inactive | inactive | inactive | inactive | inactive | inactive | inactive | inactive | – | inactive | – | – | – | –
4 | CCc1cccc(O)c1 | inactive | inactive | – | inactive | inactive | inactive | inactive | inactive | inactive | inactive | – | inactive | inactive | – | inactive | inactive | inactive | – | – | –
5 | CCc1cccc(CC)c1N | inactive | – | – | inactive | inactive | inactive | inactive | inactive | inactive | inactive | – | inactive | inactive | inactive | inactive | inactive | – | inactive | inactive | inactive
6 | O=C1CCCCCCCCCCC1 | inactive | inactive | – | inactive | inactive | inactive | inactive | inactive | inactive | inactive | inactive | inactive | inactive | – | inactive | inactive | – | – | – | –
7 | COC(=O)/C=C\C(=O)OC | inactive | inactive | – | inactive | – | inactive | inactive | inactive | – | inactive | – | inactive | inactive | inactive | inactive | – | inactive | – | – | –
8 | CC(COCC(C)OC(=O)c1ccccc1)OC(=O)c1ccccc1 (stereo unspecified) | inactive | inactive | – | inactive | – | inactive | inactive | inactive | inactive | inactive | inactive | inactive | inactive | – | inactive | – | inactive | – | – | –
9 | CCCCCCCCO | inactive | inactive | – | inactive | inactive | inactive | inactive | inactive | inactive | inactive | – | inactive | inactive | – | inactive | inactive | inactive | – | – | –
10 | O=C(O)Cc1c[nH]c2ccccc12 | inactive | inactive | – | inactive | inactive | inactive | inactive | inactive | inactive | inactive | – | inactive | inactive | inactive | inactive | – | – | – | – | –
11 | O=C(O)C1=NN(c2ccc(S(=O)(=O)O)cc2)C(=O)C1 | inactive | inactive | – | inactive | inactive | inactive | inactive | inactive | – | inactive | inactive | inactive | inactive | – | – | inactive | – | – | – | –
12 | O=C1O[C@H]([C@H](O)CO)C(O)=C1O | inactive | inactive | – | inactive | inactive | inactive | inactive | inactive | – | inactive | inactive | inactive | inactive | inactive | – | – | – | – | – | –
13 | CCCCCCCCC(=O)O | inactive | inactive | – | inactive | inactive | inactive | inactive | inactive | inactive | inactive | inactive | inactive | inactive | – | inactive | inactive | – | – | – | –
14 | CC(=O)c1nccs1 | inactive | inactive | – | inactive | inactive | inactive | inactive | inactive | inactive | inactive | – | inactive | inactive | inactive | – | inactive | – | – | – | –
15 | C[n+]1ccn(CCO)c1 | inactive | inactive | – | inactive | inactive | inactive | inactive | inactive | – | inactive | – | inactive | – | – | inactive | – | – | – | – | –
16 | Cc1ccc(Cl)cc1 | inactive | inactive | – | inactive | inactive | inactive | inactive | inactive | inactive | inactive | – | inactive | inactive | – | – | inactive | – | – | – | –
17 | Oc1ccc(Cc2ccccc2O)cc1 | inactive | inactive | – | inactive | – | inactive | inactive | inactive | 43.3 µM (active) | inactive | – | inactive | inactive | inactive | – | inactive | – | – | – | –
18 | CCOC(=O)c1ccc(O)cc1 | inactive | inactive | inactive | inactive | – | inactive | inactive | inactive | inactive | inactive | – | inactive | inactive | inactive | – | inactive | – | – | – | –
19 | Cc1nnc(NS(=O)(=O)c2ccc(N)cc2)s1 | inactive | – | inactive | inactive | inactive | inactive | inactive | inactive | – | inactive | inactive | inactive | inactive | – | – | inactive | – | inactive | inactive | inactive
20 | COc1ccc([C@@H]2CC(=O)c3c(O)cc(O[C@@H]4O[C@H](CO[C@@H]5O[C@@H](C)[C@H](O)[C@@H](O)[C@H]5O)[C@@H](O)[C@H](O)[C@H]4O)cc3O2)cc1OC | inactive | inactive | – | inactive | – | inactive | inactive | inactive | inactive | inactive | – | inactive | inactive | – | inactive | inactive | inactive | – | – | –
